Measured values reported in PubChem BioAssay (NCATS).
Values joined by “and” are separate entries in the source; they are usually repeats but may differ in a detail not shown here. Equal values may be shown once. Results filed as inconclusive are left out. A number with no mark means an inactive call. Active and inactive are the calls of the source. Calls follow the shape of the dose curve; as a rule, active = well fitted curve in the direction sought with a large enough effect; inconclusive = small, poorly fitted or top-dose-only effect, or another doubt; inactive = no such curve, though single readings can be large or run the other way.

Experiment: qHTS Assay for Identifying Gametocytocidal Compounds (AID 743244);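 as to max response: actives lower the fluorescent signal which means gametocytes are killed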
Conditions: P. falciparum 3D7 stage III-V gametocytes, alamarBlue, 72 h; max response: hits give low values
How it was run: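 Stage III–V gametocytes of P. falciparum 3D7 were seeded at 20,000 cells/well onto pre-dispensed compounds. After 72 h, 37 °C, 5% CO2, alamarBlue was added for another 24 h.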
% is scaled to controls: 0 for no effect and ±100 for the full control effect; potency is read from the fitted curve at half-maximal effect.

Row | SMILES | max response | Potency
1 | CO[C@@]1(NC(=O)C2SC(=C(C(N)=O)C(=O)O)S2)C(=O)N2C(C(=O)O)=C(CSc3nnnn3C)CS[C@@H]21 (stereo partly drawn) | 10.6% | –
2 | CC(=O)Nc1ccc(NC(=S)NC(=O)c2ccc(C(C)(C)C)cc2)cc1 | -8.07% | –
3 | CC[C@H]1OC(=O)C[C@@H](O)[C@H](C)[C@@H](O[C@@H]2O[C@H](C)[C@@H](O[C@H]3C[C@@](C)(O)[C@@H](O)[C@H](C)O3)[C@H](N(C)C)[C@H]2O)[C@@H](CC=O)C[C@@H](C)C(=O)/C=C/C(C)=C/[C@@H]1CO[C@@H]1O[C@H](C)[C@@H](O)[C@@H](OC)[C@H]1OC | 19.1% and -3.87% | –
4 | O=C(O)c1cc(O)c2c(c1)[C@H]([C@H]1c3cc(C(=O)O)cc(O)c3C(=O)c3c(O[C@@H]4O[C@H](CO)[C@@H](O)[C@H](O)[C@H]4O)cccc31)c1cccc(O[C@@H]3O[C@H](CO)[C@@H](O)[C@H](O)[C@H]3O)c1C2=O | -8.85% | –
5 | O=C[C@H](O)[C@@H](O)[C@@H](O)[C@H](O)CO | -6.65% | –
6 | CC1CCC(NC(=O)N(CCCl)N=O)CC1 (stereo not drawn) | 3.88% | –
7 | CC(CCc1ccc(O)cc1)NCC(O)c1ccc(O)cc1 (stereo not drawn) | 16.5% | –
8 | CCCCCCCCCCCC(=O)OC[C@@H](O)C1OC[C@H](O)[C@H]1O (stereo partly drawn) | -8.97% | –
9 | CCCCCCCCCCCCCCCCOCCOCCOCCOCCOCCOCCOCCOCCOCCOCCOCCOCCOCCOCCOCCOCCOCCOCCOCCOCCO | -3.08% | –
10 | Cc1cc(-c2ccc(N=Nc3ccc4c(S(=O)(=O)O)cc(S(=O)(=O)O)c(N)c4c3O)c(C)c2)ccc1N=Nc1ccc2c(S(=O)(=O)O)cc(S(=O)(=O)O)c(N)c2c1O | 18.4% and 0.953% | –
11 | O[C@@H]([C@H](O)[C@H](O)CBr)[C@H](O)CBr | -5.26% | –
12 | CN1C(=O)C[C@@H](C(=O)N[C@@H](Cc2cnc[nH]2)C(=O)N2CCC[C@H]2C(N)=O)NC1=O | 5.88% | –
13 | COC(=O)C(CN)c1c[nH]c2ccc(OC)cc12 (stereo not drawn) | -6.34% | –
14 | C[S+](C)CCC(N)C(=O)O (stereo not drawn) | 3.96% | –
15 | O=C(O)C1=C(CSc2nnnn2CS(=O)(=O)O)CS[C@@H]2[C@H](NC(=O)[C@H](O)c3ccccc3)C(=O)N12 | -5.8% | –
16 | C=CCN1CCCC1CNC(=O)c1cc(S(N)(=O)=O)cc(OC)c1OC (stereo not drawn) | -2.17% | –
17 | C[C@]12CCC(=O)C[C@@H]1CC[C@@H]1[C@@H]2CC[C@]2(C)C=CC[C@@H]12 | -3.12% | –
18 | CCC(C)[C@@H](N)C(=O)O (stereo partly drawn) | -1.27% | –
19 | CO/N=C(\C(=O)N[C@@H]1C(=O)N2C(C(=O)O)=CCS[C@H]12)c1csc(N)n1 | 5.71% | –

Row | SMILES | max response | Potency
20 | C[C@@H]1O[C@@H](OC[C@H]2O[C@@H](Oc3c(-c4ccc(OCCO)c(OCCO)c4)oc4cc(OCCO)cc(O)c4c3=O)[C@H](O)[C@@H](O)[C@@H]2O)[C@H](O)[C@H](O)[C@H]1O | 6.8% | –
21 | CC(C)c1ncc([N+](=O)[O-])n1C | 3.27% | –
22 | CC1(C)S[C@@H]2[C@H](NC(=O)C3(N)CCCCC3)C(=O)N2[C@H]1C(=O)O | 7.96% | –
23 | CC(C)N1CCN(c2ccc(OC[C@H]3CO[C@](Cn4cncn4)(c4ccc(Cl)cc4Cl)O3)cc2)CC1 | 3.43% | –
24 | O=C1CC[C@@H](C(=O)N[C@H]2C[C@@H]2c2ccccc2)N1 | -4.02% | –
25 | CC(C)C[C@@H](NC(=O)[C@@H](O)[C@H](N)Cc1ccccc1)C(=O)O | 1.84% | –
26 | Cc1cccc(C)c1NC(=O)NC1=CCCN1C | -1.59% | –
27 | Cc1cc(=O)c(C(=O)N[C@@H](C(=O)N[C@@H]2C(=O)N3C(C(=O)O)=C(CSc4nnnn4C)CS[C@H]23)c2ccc(O)cc2)c[nH]1 | -4.61% | –
28 | CN[C@@H]1[C@@H](O)[C@@H](O[C@@H]2[C@@H](O)[C@H](O[C@H]3O[C@H](CN)[C@@H](O)[C@H](O)[C@H]3O)[C@@H](N)C[C@H]2NC(=O)C(O)CN)OC[C@]1(C)O (stereo partly drawn) | 16.8% | –
29 | COc1ccc(/C=C/C(=O)O)cc1 | -1.23% | –
30 | CNC(=O)OCc1cccc(COC(=O)NC)n1 | 8.67% | –
31 | CNCC(O)c1ccc(OC(=O)C(C)(C)C)c(OC(=O)C(C)(C)C)c1 (stereo not drawn) | -11.6% | –
32 | Cc1c(C)c2c(c(C)c1OC(=O)CCC(=O)O)CC[C@@](C)(CCC[C@H](C)CCC[C@H](C)CCCC(C)C)O2 | -1.05% | –
33 | CCN(CC)C(=O)[C@]1(c2ccccc2)C[C@@H]1CN | -1.74% | –
34 | F[Si-2](F)(F)(F)(F)F | 2.76% | –
35 | O=C1c2ccccc2C(=O)C1c1ccc(Cl)cc1 | 13.7% | –
36 | CC(C)=CCC/C(C)=C/CC/C(C)=C/CC/C(C)=C/CC1=C(C)C(=O)c2ccccc2C1=O | – | 7.94 µM (active)
37 | CCCCC(=O)O[C@H]1CC[C@H]2[C@@H]3CCc4cc(O)ccc4[C@H]3CC[C@]12C | -1.51% | –
38 | O=S(=O)(O)CCCS(=O)(=O)O | 2.64% | –
